# Experimental data reported in the supplement of paper PMC8728848.
# The sample as a whole holds a higher share of the strongest signals than the screen did.
# Tests used:
# Assay in all cases: glycan array binding signal (z-score within array); higher = stronger binding
# Settings in all cases: glycan notation: IUPAC condensed, linker removed
# [1] = target: Fuc(a1-2)Gal(b1-3)GalNAc(a1-3)[Fuc(a1-2)]Gal(b1-4)GlcNAc
# Procedure, shortened: (§1)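 The binding signal is a Z-score computed within each array and averaged over linkers. Arrays of the same protein sequence at different concentrations or buffers were also averaged together. Data originate from 3228 arrays in the Consortium for Functional Glycomics database, kept only where the protein sequence was available.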
# [2] = target: Fuc(a1-2)Gal(b1-3)GlcNAc(b1-3)[Gal(b1-4)GlcNAc(b1-6)]Gal(b1-4)Glc
# Procedure, shortened: as §1
# [3] = target: Fuc(a1-2)Gal(b1-3)[Fuc(a1-4)]GlcNAc(b1-2)Man(a1-3)[Fuc(a1-2)Gal(b1-3)[Fuc(a1-4)]GlcNAc(b1-2)Man(a1-3)]Man(b1-4)GlcNAc(b1-4)GlcNAc
# Procedure, shortened: as §1
# Fuc(a1-2)Gal(b1-4)Glc = target: Fuc(a1-2)Gal(b1-4)Glc
# Procedure, shortened: as §1
# [4] = target: Fuc(a1-2)Gal(b1-4)GlcNAc(b1-6)GalNAc
# Procedure, shortened: as §1
# [5] = target: Fuc(a1-2)Gal(b1-4)[Fuc(a1-3)]GlcNAc
# Procedure, shortened: as §1
# [6] = target: Fuc(a1-2)Gal3S(b1-4)GlcNAc
# Procedure, shortened: as §1
# [7] = target: Fuc(a1-2)[GalNAc(a1-3)]Gal(b1-4)GlcNAc(b1-2)Man(a1-3)[Fuc(a1-2)[GalNAc(a1-3)]Gal(b1-4)GlcNAc(b1-2)Man(a1-6)]Man(b1-4)GlcNAc(b1-4)[Fuc(a1-6)]GlcNAc
# Procedure, shortened: as §1
# [8] = target: Fuc(a1-2)[GalNAc(a1-3)]Gal(b1-4)GlcNAc(b1-3)Gal(b1-4)GlcNAc
# Procedure, shortened: as §1
# [9] = target: Fuc(a1-2)[GalNAc(a1-3)]Gal(b1-4)[Fuc(a1-3)]GlcNAc
# Procedure, shortened: as §1
# [10] = target: Fuc(a1-3)[Gal(b1-4)]GlcNAc(b1-3)Gal(b1-4)[Fuc(a1-3)]GlcNAc
# Procedure, shortened: as §1
# [11] = target: Fuc(a1-3)[Gal(b1-4)]GlcNAc6S
# Procedure, shortened: as §1
# [12] = target: Gal(a1-3)Gal(b1-3)GlcNAc(b1-2)Man
# Procedure, shortened: as §1
# [13] = target: Gal(b1-3)GlcNAc(a1-3)Gal(b1-4)GlcNAc
# Procedure, shortened: as §1
# [14] = target: Gal(b1-3)GlcNAc(b1-3)Gal(b1-4)GlcNAc
# Procedure, shortened: as §1
# [15] = target: Gal(b1-4)GlcNAc(b1-3)Gal(b1-3)GlcNAc
# Procedure, shortened: as §1
# [16] = target: Gal(b1-4)GlcNAc(b1-3)Gal(b1-4)GlcNAc(b1-3)Gal(b1-4)GlcNAc(b1-3)Gal(b1-4)GlcNAc(b1-3)Gal(b1-4)GlcNAc(b1-2)Man(a1-3)[Gal(b1-4)GlcNAc(b1-3)Gal(b1-4)GlcNAc(b1-3)Gal(b1-4)GlcNAc(b1-3)Gal(b1-4)GlcNAc(b1-3)Gal(b1-4)GlcNAc(b1-2)Man(a1-6)]Man(b1-4)GlcNAc(b1-4)[Fuc(a1-6)]GlcNAc
# Procedure, shortened: as §1
# [17] = target: Gal(b1-4)GlcNAc(b1-3)Gal(b1-4)[Fuc(a1-3)]GlcNAc(b1-3)Gal(b1-4)[Fuc(a1-3)]GlcNAc
# Procedure, shortened: as §1
# [18] = target: Gal3S(b1-3)[Fuc(a1-4)]GlcNAc
# Procedure, shortened: as §1
# Gal4S(b1-4)GlcNAc = target: Gal4S(b1-4)GlcNAc
# Procedure, shortened: as §1
# Gal6S(b1-4)GlcNAc = target: Gal6S(b1-4)GlcNAc
# Procedure, shortened: as §1
# [19] = target: GalNAc(a1-3)GalNAc(b1-3)Gal(a1-4)Gal(b1-4)GlcNAc
# Procedure, shortened: as §1
# GalNAc(b1-4)GlcNAc = target: GalNAc(b1-4)GlcNAc
# Procedure, shortened: as §1
# [20] = target: GalNAc(b1-4)GlcNAc(b1-2)Man(a1-3)[GalNAc(b1-4)GlcNAc(b1-2)Man(a1-6)]Man(b1-4)GlcNAc(b1-4)GlcNAc
# Procedure, shortened: as §1
# GalNAc3S(b1-4)GlcNAc3S = target: GalNAc3S(b1-4)GlcNAc3S
# Procedure, shortened: as §1
# Glc(a1-6)Glc(a1-6)Glc = target: Glc(a1-6)Glc(a1-6)Glc
# Procedure, shortened: as §1
# [21] = target: GlcNAc(b1-2)Gal(b1-3)GalNAc
# Procedure, shortened: as §1
# [22] = target: GlcNAc(b1-2)[GlcNAc(b1-4)]Man(a1-3)[GlcNAc(b1-2)Man(a1-6)]Man(b1-4)GlcNAc(b1-4)GlcNAc
# Procedure, shortened: as §1
# [23] = target: GlcNAc(b1-3)Gal(b1-4)GlcNAc(b1-3)Gal(b1-4)GlcNAc(b1-3)Gal(b1-4)GlcNAc(b1-3)Gal(b1-4)GlcNAc(b1-2)Man(a1-3)[GlcNAc(b1-3)Gal(b1-4)GlcNAc(b1-3)Gal(b1-4)GlcNAc(b1-3)Gal(b1-4)GlcNAc(b1-3)Gal(b1-4)GlcNAc(b1-2)Man(a1-6)]Man(b1-4)GlcNAc(b1-4)[Fuc(a1-6)]GlcNAc
# Procedure, shortened: as §1
# [24] = target: GlcNAc(b1-3)Gal(b1-4)GlcNAc(b1-3)Gal(b1-4)GlcNAc(b1-3)GalNAc
# Procedure, shortened: as §1
binder,measurement,setting,value
"EfCBM33A (Enterococcus faecalis), Q838S1 (protein) MKKSLLTIVLAFSFVLGGAALAPTVSEAHGYVASPGSRAFFGSSAGGNLNTNVGRAQWEPQSIEAPKNTFITGKLASAGVSGFEPLDEQTATRWHKTNITTGPLDITWNLTAQHRTASWDYYITKNGWNPNQPLDIKNFDKIASIDGKQEVPNKVVKQTINIPTDRKGYHVIYAVWGIGDTVNAFYQAIDVNIQ",glycan array binding signal (z-score),[1],-0.436
same,glycan array binding signal (z-score),[2],-0.026
same,glycan array binding signal (z-score),[3],0.371
same,glycan array binding signal (z-score),Fuc(a1-2)Gal(b1-4)Glc,0.342
same,glycan array binding signal (z-score),[4],1.05
same,glycan array binding signal (z-score),[5],0.633
same,glycan array binding signal (z-score),[6],0.017
same,glycan array binding signal (z-score),[7],-0.321
same,glycan array binding signal (z-score),[8],0.048
same,glycan array binding signal (z-score),[9],-1.09
same,glycan array binding signal (z-score),[10],0.008
same,glycan array binding signal (z-score),[11],0.882
same,glycan array binding signal (z-score),[12],1.41
same,glycan array binding signal (z-score),[13],0.358
same,glycan array binding signal (z-score),[14],2.06
same,glycan array binding signal (z-score),[15],-0.608
same,glycan array binding signal (z-score),[16],8.45
same,glycan array binding signal (z-score),[17],0.067
same,glycan array binding signal (z-score),[18],2.81
same,glycan array binding signal (z-score),Gal4S(b1-4)GlcNAc,-1.18
same,glycan array binding signal (z-score),Gal6S(b1-4)GlcNAc,0.105
same,glycan array binding signal (z-score),[19],-0.606
same,glycan array binding signal (z-score),GalNAc(b1-4)GlcNAc,1.05
same,glycan array binding signal (z-score),[20],3.54
same,glycan array binding signal (z-score),GalNAc3S(b1-4)GlcNAc3S,0.074
same,glycan array binding signal (z-score),Glc(a1-6)Glc(a1-6)Glc,0.821
same,glycan array binding signal (z-score),[21],-0.504
same,glycan array binding signal (z-score),[22],0.123
same,glycan array binding signal (z-score),[23],4.24
same,glycan array binding signal (z-score),[24],0.242
